# PubChem BioAssay
# Calls of active or inactive are those of the source. The rule behind the calls is not given here.
# Target: Pantothenate synthetase (Mycobacterium tuberculosis (strain ATCC 25618 / H37Rv)) (UniProt P9WIL5)
# Test: Recombinant Mtb pantothenate synthetase (PanC) inhibitors, coupled enzyme, confirmatory (AID 375);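 note: 0% = full reaction with vehicle and 100% = no enzyme background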
# Details: coupled enzyme assay; at 10 µM, stronger effect = higher value
# Pantothenate synthetase (Mycobacterium tuberculosis (strain ATCC 25618 / H37Rv)), sequence (P9WIL5 whole entry, looked up): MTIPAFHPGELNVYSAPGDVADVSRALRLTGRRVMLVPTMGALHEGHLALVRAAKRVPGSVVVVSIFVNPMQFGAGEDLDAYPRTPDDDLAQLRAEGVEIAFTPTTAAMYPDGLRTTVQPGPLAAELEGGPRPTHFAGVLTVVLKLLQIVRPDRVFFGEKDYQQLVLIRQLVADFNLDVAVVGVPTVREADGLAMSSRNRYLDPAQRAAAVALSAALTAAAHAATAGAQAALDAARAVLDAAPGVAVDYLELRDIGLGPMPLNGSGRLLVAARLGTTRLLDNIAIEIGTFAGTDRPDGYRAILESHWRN
row,SMILES,inhibition
1,COc1nc(Oc2ccc(=O)n(C)n2)nc(N(C)C)n1,4% (inactive)
2,CCOC(=O)CNC(=O)CSc1ncnc2c1cnn2Cc1ccccc1,0% (inactive)
3,COc1ccc(N2CCN(CCCNC(=O)C3CCCN(S(=O)(=O)c4cnc[nH]4)C3)CC2)cc1 (configuration not stated),0% (inactive)
4,CCOC(=O)C(C)On1c(SC(C)C(=O)OCC)nc2ccccc2c1=O (configuration not stated),0% (inactive)
5,CCOc1ccc(N(C(C)C(=O)NC2CCCCCC2)S(C)(=O)=O)cc1 (configuration not stated),1% (inactive)
6,O=C(NCCN1CCOCC1)c1ccc(CS(=O)(=O)Cc2ccccc2F)o1,2% (inactive)
7,Cc1c(C(=O)NCc2ccccn2)oc2ccccc12,0% (inactive)
8,Cc1cc(C)c2oc(=O)cc(CN3CCOCC3)c2c1,0% (inactive)
9,CCOc1ccc2nc(NC(=O)CSc3nc4ccccc4c(=O)n3Cc3ccco3)sc2c1,0% (inactive)
10,Cc1ccc(NC(=O)C2CCCN2S(=O)(=O)c2cccc3cccnc23)cc1F (configuration not stated),0% (inactive)
11,Nc1nc2c(ncn2COCCO)c(=O)[nH]1,0% (inactive)
12,C=CCOC(=O)CCC(=O)Nc1cc(OC)nc(OC)n1,0% (inactive)
13,COc1ccc(CN(C(=O)c2ccccc2OC)C2CCS(=O)(=O)C2)cc1 (configuration not stated),0% (inactive)
14,COc1c(Br)cc2c(C)c(C(=O)O)oc2c1Br,2% (inactive)
15,CC1(C)CC(=O)C2=C(C1)NC(=O)CC2c1ccc(N(CCC#N)CCC#N)cc1 (configuration not stated),9% (inactive)
16,CN(C#N)c1nc(N2CCOCC2)nc(N2CCOCC2)n1,1% (inactive)
17,COC(=O)C1=C(C)C(c2cccs2)NC(=O)N1C (configuration not stated),0% (inactive)
